Results from PubChem BioAssay AID614 (Sanford-Burnham Center for Chemical Genomics, 2007).
Out of some 21,000 compounds screened, fewer than 10 were called active.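 Rule for the calls: active = inhibition above 50% at the 20 µM single-dose screen; inactive = the rest.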 Only a sample is shown.

target: Alkaline phosphatase, tissue-nonspecific isozyme (Homo sapiens) (UniProt P05186); assay: blockers of alkaline phosphatase TNAP activity – biochemical, colorimetric, phosphate release readout, primary screen (AID 614); settings: purified TNAP, pNPP, malachite green phosphate absorbance; at 20 µM; hits give high values
Sequence (P05186 whole entry, looked up): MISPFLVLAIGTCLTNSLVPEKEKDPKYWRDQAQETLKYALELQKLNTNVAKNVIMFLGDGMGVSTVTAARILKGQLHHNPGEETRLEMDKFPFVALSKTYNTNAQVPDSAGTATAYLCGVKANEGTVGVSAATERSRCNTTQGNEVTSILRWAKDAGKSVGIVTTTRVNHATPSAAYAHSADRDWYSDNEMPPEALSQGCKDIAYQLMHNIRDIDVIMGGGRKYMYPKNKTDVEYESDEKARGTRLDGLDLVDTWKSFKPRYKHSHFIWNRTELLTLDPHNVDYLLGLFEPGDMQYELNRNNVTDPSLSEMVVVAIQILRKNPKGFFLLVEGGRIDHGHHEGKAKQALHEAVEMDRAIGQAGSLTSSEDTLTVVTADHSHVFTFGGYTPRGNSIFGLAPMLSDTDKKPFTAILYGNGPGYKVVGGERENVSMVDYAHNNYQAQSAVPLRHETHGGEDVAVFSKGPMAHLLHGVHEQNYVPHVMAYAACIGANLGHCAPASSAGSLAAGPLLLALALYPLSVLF

inhibition, inactive:
CC1Cc2ccccc2N1C(=O)CSc1nc2ccccc2o1 (stereo not given) 14%
CCCn1c(SCC(N)=O)nnc1C(C)C 3.8%
COC(=O)CNC(=O)c1ccc2c(c1)S(=O)(=O)c1ccccc1C2=O 14.1%
O=C(Oc1ccccc1)c1ccc2nccnc2c1 8.8%
CC(Sc1nncs1)C(=O)NCc1ccc2c(c1)OCO2 (stereo not given) 18.9%
C=CCn1c(C2CC(=O)N(c3ccc(C)cc3)C2)nc2ccccc21 (stereo not given) 8.4%
c1ccc2c(CNn3cnnc3)cccc2c1 4%
O=c1cc(CSc2ccc(Cl)cc2)nc(N2CCOCC2)[nH]1 -11.8%
CCCc1nc2c3cnn(-c4cccc(Cl)c4)c3ncn2n1 -13.7%
Cn1c(=O)c2c(nc(OCc3cccnc3)n2Cc2ccccc2)n(C)c1=O 0%
O=C(CCCC(=O)N(CC(=O)NC1CCCC1)Cc1ccccc1Cl)Nc1ccccn1 10.7%
CC12C(=O)N(n3cnnc3)C(=O)C1C1C=CC2C1 (stereo not given) -18.4%
Cn1cnc2c1c(=O)n(Cc1c(Cl)cccc1Cl)c(=O)n2C 7.6%
COc1ccc(-n2c(C)nc3c(cnn3-c3ccccc3)c2=O)cc1 -8.2%
CC(=O)Nc1ccc(S(=O)(=O)N2CCCC2C(=O)O)cc1 (stereo not given) 10.8%
COCCn1nnnc1C(c1ccccc1Cl)N1CCN(c2ccccc2OC)CC1 (stereo not given) 8.5%
CC(Cc1cccs1)NC(=O)NC1CCCCC1 (stereo not given) 10%
CS(=O)(=O)N(CC(=O)N1CCN(c2cccc(Cl)c2)CC1)c1ccccc1 0%
O=C(CSc1nnc(-c2cccnc2)n1Cc1ccco1)c1ccc(Cl)cc1 8.1%
CCN1C(=O)/C(=C\N2CCN(c3ccccc3)CC2)SC1=S 10.1%
O=C(Nc1c(-c2ccccc2)nc2c(Br)cc(Br)cn12)c1ccco1 9.2%
Cc1ccc(C2(c3ccc(C)cc3)NC(=O)N(Cc3c(C)noc3C)C2=O)cc1 -2%
COC(=O)[C@H](C)NC(=O)Nc1ccc(OC(F)(F)F)cc1 4.2%
Cc1csc(NC(=O)CN2CCCCCC2)n1 14.8%
COc1ccc(-c2nc3n(c2Br)CCC3)cc1 0%
CCOC(=O)N1CCN(C(=O)C2CCN(S(C)(=O)=O)CC2)CC1 -0.3%
O=S(=O)(NCc1ccccn1)c1ccc(Br)s1 -2.3%
COCCNC(=O)CN(C(=O)CCC(=O)Nc1cc(C)on1)c1ccc(C)cc1C 14.4%
CN1CCN(S(=O)(=O)c2ccc(NC(=O)C3CCCO3)cc2)CC1 (stereo not given) 11.5%
C=CCNc1nc(C)nc(OC)n1 -2.9%
CCc1cc(=O)oc2cc(C)cc(OC(C)C(=O)O)c12 (stereo not given) 8.6%
O=S(=O)(O)c1nc2ccccc2n1Cc1ccc(Cl)cc1Cl 0%
CCNC(=O)CCc1nc(-c2ccc(C(C)(C)C)cc2)no1 2%
CC1(C)Oc2ccc(C(=O)N3CCOCC3)cc2N(CC(=O)Nc2ccccc2)C1=O -16.7%
COc1cccc(C2/C(=C(/O)c3ccc(F)cc3)C(=O)C(=O)N2CCN(C)C)c1 (stereo not given) 0.4%
Cc1cccc(N)c1SC1CCCCC1O (stereo not given) 9.2%
CC(C)(C)n1nnc(CCc2nnn(C(C)(C)C)n2)n1 0.3%
CCOC(=O)CSc1nnc(NC(=O)c2cccc(S(=O)(=O)N3CCCC3)c2)s1 9.6%
C=CCNc1nnc(C)c2ccccc12 15.4%
COCCNC(=O)C(C#N)c1nc2ccccc2nc1N1CCN(Cc2ccc3c(c2)OCO3)CC1 (stereo not given) 8.2%
CC1COC2C(O1)N(S(C)(=O)=O)CCN2S(C)(=O)=O (stereo not given) 3.4%
CCn1cc(C(=O)NCc2ccc(OC)cc2OC)c(=O)c2ccc(C)nc21 9.9%
Cc1cccc(NC(=O)c2ccccc2NC(=O)C(C)(C)C)n1 0.8%
Cc1cc(C)cc(NC(=O)N2CCC(NC(=O)c3ccc(F)cc3)CC2)c1 7.3%
CSc1nsc(SC)c1NC(=O)OC1CCCCC1 0%
COCc1nc2ccccc2n1Cc1ccccc1Br 1.7%
c1nnc2c3c4c(sc3ncn12)CCC4 9.7%
Cc1cc(Cl)c(S(=O)(=O)NCc2cccnc2)cc1OCC(N)=O 5.5%
O=C(O)c1ccc(NS(=O)(=O)c2cccc3nsnc23)cc1 11.8%
Cn1c(=O)[nH]c(=O)c2c1nc(Br)n2CCCCSc1nc2ccccc2o1 1.3%
CCOC(=O)c1sc(NC(=O)CSc2nnc(-c3ccco3)o2)c(C(=O)OCC)c1C 7.3%
Cc1nc(N2CCCC2C(=O)O)c2oc3ccccc3c2n1 (stereo not given) 10.7%
Cc1nc(NCCN)c(C#N)c2c1COC(C)(C)C2 5.7%
O=S(=O)(NCc1ccccn1)c1ccc(F)cc1 9.6%
CCN(CC)C(=O)CSc1nnc(-c2cnccn2)n1-c1ccc(C)cc1 2.9%
Cc1ccc(S(=O)(=O)Nc2ccccc2CNc2c(C)n(C)n(-c3ccccc3)c2=O)cc1 12.4%
CCC1CCCCN1C(=O)Nc1cccc(NC(=O)N2CCCCC2CC)c1 (stereo not given) 6.5%
Cc1ccc2nc(-c3ccccc3)cc(C(=O)O)c2c1 2.9%
COc1ccc(Cl)cc1NC(=O)C1CC(=O)N(c2ccc(F)cc2)C1 (stereo not given) 4.2%
CCOC(=O)Cn1c(SC)nc2sc3c(c2c1=O)CC(C)(C)OC3 11.5%
CCOC(=O)CCc1c(C)c2ccc(OCc3nn[nH]n3)c(C)c2oc1=O -5.8%
Cc1noc(C)c1CSc1nnc2ccc3ccccc3n12 12.2%
COc1ccc(CCn2c(-c3ccco3)nc3nc4ccccc4nc32)cc1OC 1.5%
Cc1cccc2cc(CN(Cc3ccc4c(c3)OCO4)Cc3nnnn3C3CCCC3)c(=O)[nH]c12 15%
COc1cc(C(=O)N(Cc2ccc(N(C)C)cc2)C2CCS(=O)(=O)C2)cc(OC)c1OC (stereo not given) 8%
